Results reported in PubChem BioAssay (EPA / NIEHS).
Calls of active or inactive are those of the source. How the source made its calls: active means hit-call score of the fitted dose curve at least 0.9, where 1 is the maximum; inactive means score below 0.9.

Test: ATG_M_06_CIS: Attagene CIS-FACTORIAL HepG2 Assay for M06 Transcription Factor (Internal Marker) (AID 2282950)
Details: HepG2 Attagene CIS-FACTORIAL M06 internal marker reporter; actives raise or lower the signal
Method: ATG_CIS is a cell-based, multiplexed-readout assay that uses HepG2, a human liver cell line, with measurements taken at 24 hours after chemical dosing in a 24-well plate.ATG_M_06_CIS is one of 52 assay component(s) measured or calculated from the ATG_CIS assay. It is designed to make measurements of mRNA induction, a form of inducible reporter, as detected with fluorescence intensity signals by Reverse transcription polymerase chain reaction (RT-PCR) and Capillary electrophoresis technology.Data from the assay component ATG_M_06_CIS was analyzed into 1 assay endpoint. This assay endpoint, ATG_M_06_CIS, was analyzed with bidirectional fitting relative to DMSO as the negative control and baseline of activity. Using a type of inducible reporter, measures of mRNA for gain or loss-of-signal activity can be used to understand the background control at the transcription factor-level as they relate to the gene . Furthermore, this assay endpoint can be referred to as a secondary readout, because this assay has produced multiple assay endpoints where this one serves a background control function. To generalize the intended target to other relatable targets, this assay endpoint is annotated to the background measurement intended target family, where the subfamily is internal marker.
Human liver HepG2 cells are transiently transfected with multiple reporter transcription units (MRTUs) in 6-well plates using FuGene 6 reagent (Roche; 3 ml FuGene/1 mg DNA). The MRTU constructs are regulated by a cis-regulating element (promoter). […] A major difference between the CIS and TRANS system is that in CIS activities of endogenous TFs are measured, whereas the TRANS assay evaluates changes in activities of exogenous, chimeric NR-Gal4 proteins. […] At the end of 24 hour incubation, total RNA was isolated using TriZol reagent (Invitrogen). The isolated RNA is then reverse-transcribed using oligo(dT) primer and Mo-MLV reverse transcriptase (Invitrogen) with DNAse I (Ambion) treatment for 30 min. The one-tenth of the produced cDNA was amplified by PCR using Taq DNA polymerase (Invitrogen) and two reporter sequence-specific primers. The PCR products were fluorescently labeled by primer extension with 6-arboxyfluorescein (6-FAM) 5'-labeled reporter sequence-specific primer (2 min at 95 C, 20 s at 68 C and 10 min at 72 C) and these products were digested with 5U of HpaI (New England Biolabs) for 2h at 37 C. The fragments were purified using Qiaquick PCR columns (Qiagen), analyzed on an ABI 3130xL genetic analyzer (Applied Biosystems) with peak positions identified by using a set of X-rhodamine (ROX)-labeled MapMarker1000 molecular weight standards (BioVentures). The raw capillary electrophoresis data was processed using Attagraph software (Attagene).

outcome, inactive:
Cc1ccc(C)o1
BrCc1cccc(Oc2ccccc2)c1
CC1=C(Br)C(=O)C(Br)=C/C1=C(/c1ccccc1S(=O)(=O)O)c1cc(Br)c(O)c(Br)c1C
CS(=O)(=O)c1ccc(Cl)cc1
COc1ccc(OC)c(N=Nc2c(O)ccc3ccccc23)c1
CC[N+](C)(CC)CC
OCCCCC(O)CO (stereo not given)
O=CCc1ccccc1
C=Cc1ccncc1
OCc1ccc(Cl)cc1Cl
CN(C)C(=S)SC(=S)N(C)C
COCCOCCOCCO
O=C1OC[C@H](Cc2cccc(O)c2)[C@H]1Cc1cccc(O)c1
C=C1C[C@]23C[C@@]1(O)CC[C@H]2[C@@]12C=C[C@H](O)[C@@](C)(C(=O)O1)[C@H]2[C@@H]3C(=O)O
CCCC(=O)OCCc1ccccc1
CC(C)(C)c1ccc(C(=O)O)cc1
C[Si]1(C)O[Si](C)(C)O[Si](C)(C)O1
C=C(C)CNCC
COC(=O)C=C(C)CCC=C(C)C
COC(=O)c1ccc(C)cc1C1=NC(C)(C(C)C)C(=O)N1 (stereo not given) (tested in a mixture with another compound)
CC(=O)c1ccccn1
CCOC(=O)CC(C)O (stereo not given)
CC=CC=CCOC(=O)C(C)C
O=c1[nH]c(=O)c2cn[nH]c2[nH]1
CCO/C=C1\N=C(c2ccccc2)OC1=O
O=C(Nc1ccc2c(c1)Cc1ccccc1-2)C(F)(F)F
O=C1OC(=O)c2c(Cl)c(Cl)c(Cl)c(Cl)c21
C=C(C)C(=O)OCCOCCOCCOC(=O)C(=C)C
Brc1ccc(Br)c(Br)c1
c1ccc(CN(Cc2ccccc2)Cc2ccccc2)cc1
Nc1c(Cl)cc(Cl)cc1[N+](=O)[O-]
O=C(O)CNc1ccccc1
COS(=O)(=O)O
Cc1c(C2(c3cc(Br)c(O)c(Br)c3C)OS(=O)(=O)c3ccccc32)cc(Br)c(O)c1Br
CCCCCC(C=O)=Cc1ccccc1
CCC1CCCCC1
CCCC1O[C@@H]2C[C@H]3[C@@H]4CCC5=CC(=O)C=C[C@]5(C)[C@H]4[C@@H](O)C[C@]3(C)[C@]2(C(=O)CO)O1 (stereo not given in full)
O=C1OC(=O)c2c(Br)c(Br)c(Br)c(Br)c21
Cc1cc(C)nc(NS(=O)(=O)c2ccc(N)cc2)n1
CCCCCc1ccco1
